PubChem BioAssay AID651730 (NMMLSC, 2012)
Active and inactive are the calls of the source. No rule for the calls is given here.

assay: V-ATPase regulators in yeast, S. cerevisiae, pHLuorin, powder sets 2-3, dose response (AID 651730); conditions: S. cerevisiae vacuolar pH, pHluorin fluorescence; series mostly up to 100 µM; response, percent: at the top concentration

response, percent, inactive:
O=C(Nc1ccccc1N1CCOCC1)c1cccc(C(F)(F)F)n1 -3.19%
O=C(Nc1ccccc1N1CCOCC1)c1ccc(C(F)(F)F)o1 -3.16%
CC(C)(C)c1ccc(C(=O)Nc2ccccc2N2CCOCC2)o1 -1.99%
O=C(c1ccc(C(F)(F)F)o1)N1CCN(c2nc3ccc(F)cc3s2)CC1 -1.21%
CN(C)Cc1ccc(C(=O)Nc2ccccc2N2CCOCC2)o1 -0.34%
Cc1ccc(C(=O)N2CCN(c3nc4ccc(F)cc4s3)CC2)o1 0.15%
COCc1cccc(C(=O)N2CCN(c3nc4ccc(F)cc4s3)CC2)c1 0.01%
CN(C)Cc1cccc(C(=O)N2CCN(c3nc4ccc(F)cc4s3)CC2)c1 -4.07%
CN(C)S(=O)(=O)c1cccc(C(=O)N2CCN(c3nc4ccc(F)cc4s3)CC2)c1 8.43%
O=C(c1cc(C(F)(F)F)ccn1)N1CCN(c2nc3ccc(F)cc3s2)CC1 -2.05%
N#Cc1cccc(C(=O)Nc2ccccc2N2CCOCC2)c1 0.04%
